The record followed here is PubChem BioAssay (Tox21).

For experiment [1], the target named is Nuclear receptor subfamily 1 group I member 2 (Homo sapiens) (UniProt O75469). The experiment can be described thus: CYP3A4 induction through human pregnane X receptor (PXR) by small molecules, qHTS assay (AID 1346984). Also: % is scaled to controls: 0 for no effect and ±100 for the full control effect; nearly all actives have a fitted effect of over 40% in size. A digest of the protocol: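 Human PXR activation is tracked via CYP3A4 promoter-luciferase in DPX-2 (HepG2) cells. Compounds treat cells for 24hr at 37C, and luminescence is read after One-Glo.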

Experiment [2] has the same target. Description: Human pregnane X receptor (PXR) activation by small molecules, qHTS assay (AID 1346985). Also: nearly all actives have a fitted effect of over 40% in size. Also: potency is read from the fitted curve at half-maximal effect. As to activation: % is scaled to controls: 0 for no effect and ±100 for the full control effect. A digest of the protocol:
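DPX-2 cells (HepG2 co-transfected with a PXR response element and a CYP3A4-promoter luciferase construct) were seeded at 2,000 per well, rested 5 hr at 37C, then exposed to DMSO-dissolved compounds for 24 hr. Activation was read as luciferase luminescence.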

Experiment [3] concerns the target Nuclear receptor subfamily 1 group I member 2 (Rattus norvegicus) (UniProt Q9R1A7). The experiment can be described thus: Rat pregnane X receptor (rPXR) activation by small molecules, qHTS assay (AID 1346983). Also: nearly all actives have a fitted effect of over 20% in size. Also: potency is read from the fitted curve at half-maximal effect. As to max activation: % is scaled to controls: 0 for no effect and ±100 for the full control effect. The following applies: rPXR luciferase reporter cells, One-Glo luminescence, 24 h; max activation: stronger effect = higher value. A digest of the protocol:
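Cell-based rPXR activation assay: rPXR cells, 2,000 per well, rested 5hr at 37 C, then exposed to compounds in DMSO for 24 hr at 37 C. Luciferase activity read by One-Glo luminescence after 30 min at room temperature.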

Experiment [4] concerns the target Cytochrome P450 2D6 (Homo sapiens) (UniProt P10635). Description: Cytochrome P450 Family 2 Subfamily D Member 6 (CYP2D6) small molecule antagonists: luciferase reporter qHTS assay (AID 1671196). Also: potency is read from the fitted curve at half-maximal effect; nearly all actives have a fitted effect of over 50% in size. A digest of the protocol: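 Quantitative HTS of Tox21 chemicals against CYP2D6 using a luminescent proluciferin substrate. After NADPH addition, 1 h room-temperature reaction; luminescence recorded 20 min post detection reagent.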

For experiment [5], the target named is Cytochrome P450 2C19 (Homo sapiens) (UniProt P33261). Description: Cytochrome P450 Family 2 Subfamily C Member 19 (CYP2C19) small molecule antagonists: luciferase reporter qHTS assay (AID 1671197). Also: potency is read from the fitted curve at half-maximal effect; nearly all actives have a fitted effect of over 65% in size. A digest of the protocol: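 Quantitative high-throughput screen of the Tox21 library using CYP2C19 with proluciferin substrate. Reaction: NADPH regeneration, 37C, 1 h, after 10 min compound preincubation at room temperature. Readout: luminescence.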

Experiment [6] deals with Cytochrome P450 2C9 (Homo sapiens) (UniProt P11712). Description: Cytochrome P450 Family 2 Subfamily C Member 9 (CYP2C9) small molecule antagonists: luciferase reporter qHTS assay (AID 1671198). Also: potency is read from the fitted curve at half-maximal effect; nearly all actives have a fitted effect of over 50% in size. A digest of the protocol: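 P450-Glo proluciferin substrate with CYP2C9 enzyme; 10 min RT preincubation, then NADPH regeneration 1 h at 37C; luciferin detection reagent 20 min RT, luminescence in relative luminescence units.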

Experiment [7] addresses Voltage-gated inwardly rectifying potassium channel KCNH2 (Homo sapiens) (UniProt Q12809). The experiment can be described thus: Human Ether-a-go-go-Related Gene (hERG) channel small molecule antagonists: fluorescence cell-based qHTS assay (AID 1671200). Also: nearly all actives have a fitted effect of over 50% in size. Also: potency is read from the fitted curve at half-maximal effect. A digest of the protocol:
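Read-out: thallium influx as a surrogate for potassium, tracked as fluorescence (480 nm ex/540 nm em) every second for 2 min after Stimulus Buffer addition in dye-loaded hERG-U2OS cells.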

For experiment [8], the target named is Cytochrome P450 3A4 (Homo sapiens) (UniProt P08684). Description: Cytochrome P450 Family 3 Subfamily A Member 4 (CYP3A4) small molecule antagonists: luciferase reporter qHTS assay (AID 1671201). Also: potency is read from the fitted curve at half-maximal effect; nearly all actives have a fitted effect of over 50% in size. A digest of the protocol:
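Luminescent readout (RLU) proportional to CYP3A4 activity, from luciferin generated off a proluciferin substrate. Enzyme–substrate mix plus compound 10 min at room temp, NADPH regeneration 1 h, detection reagent 20 min.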

Records with an inconclusive call do not appear. Values without a mark were called inactive. Calls of active or inactive are those of the source. Calls follow the shape of the dose curve; as a rule, active = well fitted curve in the direction sought with a large enough effect in the repeat runs; inconclusive = weak or mixed curves; inactive = no such curve, though single readings can be large; an effect the other way counts as inactive or inconclusive. Positions of bridges follow the written chain, without caps; N, C: chain ends. Non-standard residues stand in square brackets, D forms with d. Residues, ends and D or L forms follow the SMILES beside them. *: point of attachment. X1 = CC[C@@H](C)[C@@H](N)C1=N[C@H](C(=O)*)CS1; d(aIle) = CC[C@H](C)[C@@H](N)C(=O)O; dOrn = NCCC[C@@H](N)C(=O)O

Nuclear receptor subfamily 1 group I member 2 (Rattus norvegicus), sequence (Q9R1A7 whole entry, looked up): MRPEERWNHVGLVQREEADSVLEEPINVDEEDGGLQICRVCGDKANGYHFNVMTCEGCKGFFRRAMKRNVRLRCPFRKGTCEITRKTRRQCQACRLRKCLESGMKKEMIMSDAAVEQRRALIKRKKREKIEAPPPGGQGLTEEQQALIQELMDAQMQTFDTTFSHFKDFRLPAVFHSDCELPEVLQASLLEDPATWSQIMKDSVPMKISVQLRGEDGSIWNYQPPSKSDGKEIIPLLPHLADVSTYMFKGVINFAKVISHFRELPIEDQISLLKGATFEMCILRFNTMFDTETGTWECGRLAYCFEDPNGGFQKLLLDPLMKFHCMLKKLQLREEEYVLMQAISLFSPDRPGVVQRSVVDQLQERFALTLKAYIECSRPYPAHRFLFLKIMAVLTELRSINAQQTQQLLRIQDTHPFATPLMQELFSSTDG
Cytochrome P450 2D6 (Homo sapiens), sequence (P10635 whole entry, looked up): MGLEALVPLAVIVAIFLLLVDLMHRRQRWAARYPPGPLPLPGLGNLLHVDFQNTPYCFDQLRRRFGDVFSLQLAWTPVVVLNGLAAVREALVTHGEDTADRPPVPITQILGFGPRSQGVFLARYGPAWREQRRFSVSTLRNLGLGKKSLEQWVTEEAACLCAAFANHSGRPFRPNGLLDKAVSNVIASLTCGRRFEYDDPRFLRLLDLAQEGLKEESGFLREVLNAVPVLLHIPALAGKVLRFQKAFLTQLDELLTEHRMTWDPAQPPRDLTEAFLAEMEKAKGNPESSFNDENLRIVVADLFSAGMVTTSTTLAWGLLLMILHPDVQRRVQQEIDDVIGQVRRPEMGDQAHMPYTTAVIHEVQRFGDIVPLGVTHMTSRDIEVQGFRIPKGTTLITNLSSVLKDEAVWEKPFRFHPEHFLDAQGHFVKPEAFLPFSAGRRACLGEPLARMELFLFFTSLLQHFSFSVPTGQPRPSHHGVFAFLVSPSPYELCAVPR
Cytochrome P450 2C19 (Homo sapiens), sequence (P33261 whole entry, looked up): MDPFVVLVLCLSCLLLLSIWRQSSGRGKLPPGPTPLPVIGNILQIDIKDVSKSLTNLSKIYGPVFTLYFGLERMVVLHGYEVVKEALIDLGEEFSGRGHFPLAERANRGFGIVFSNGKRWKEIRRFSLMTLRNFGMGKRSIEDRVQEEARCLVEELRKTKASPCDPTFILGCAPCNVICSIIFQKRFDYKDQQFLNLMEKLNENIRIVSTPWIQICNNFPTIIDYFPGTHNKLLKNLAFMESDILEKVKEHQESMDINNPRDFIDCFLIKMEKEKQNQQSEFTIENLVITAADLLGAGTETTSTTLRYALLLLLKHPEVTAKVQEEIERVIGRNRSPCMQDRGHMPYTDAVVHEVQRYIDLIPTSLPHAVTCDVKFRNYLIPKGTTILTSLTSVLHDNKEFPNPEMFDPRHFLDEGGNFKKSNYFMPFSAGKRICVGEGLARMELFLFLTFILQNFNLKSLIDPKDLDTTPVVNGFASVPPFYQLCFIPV
Voltage-gated inwardly rectifying potassium channel KCNH2 (Homo sapiens), sequence (Q12809 whole entry, looked up): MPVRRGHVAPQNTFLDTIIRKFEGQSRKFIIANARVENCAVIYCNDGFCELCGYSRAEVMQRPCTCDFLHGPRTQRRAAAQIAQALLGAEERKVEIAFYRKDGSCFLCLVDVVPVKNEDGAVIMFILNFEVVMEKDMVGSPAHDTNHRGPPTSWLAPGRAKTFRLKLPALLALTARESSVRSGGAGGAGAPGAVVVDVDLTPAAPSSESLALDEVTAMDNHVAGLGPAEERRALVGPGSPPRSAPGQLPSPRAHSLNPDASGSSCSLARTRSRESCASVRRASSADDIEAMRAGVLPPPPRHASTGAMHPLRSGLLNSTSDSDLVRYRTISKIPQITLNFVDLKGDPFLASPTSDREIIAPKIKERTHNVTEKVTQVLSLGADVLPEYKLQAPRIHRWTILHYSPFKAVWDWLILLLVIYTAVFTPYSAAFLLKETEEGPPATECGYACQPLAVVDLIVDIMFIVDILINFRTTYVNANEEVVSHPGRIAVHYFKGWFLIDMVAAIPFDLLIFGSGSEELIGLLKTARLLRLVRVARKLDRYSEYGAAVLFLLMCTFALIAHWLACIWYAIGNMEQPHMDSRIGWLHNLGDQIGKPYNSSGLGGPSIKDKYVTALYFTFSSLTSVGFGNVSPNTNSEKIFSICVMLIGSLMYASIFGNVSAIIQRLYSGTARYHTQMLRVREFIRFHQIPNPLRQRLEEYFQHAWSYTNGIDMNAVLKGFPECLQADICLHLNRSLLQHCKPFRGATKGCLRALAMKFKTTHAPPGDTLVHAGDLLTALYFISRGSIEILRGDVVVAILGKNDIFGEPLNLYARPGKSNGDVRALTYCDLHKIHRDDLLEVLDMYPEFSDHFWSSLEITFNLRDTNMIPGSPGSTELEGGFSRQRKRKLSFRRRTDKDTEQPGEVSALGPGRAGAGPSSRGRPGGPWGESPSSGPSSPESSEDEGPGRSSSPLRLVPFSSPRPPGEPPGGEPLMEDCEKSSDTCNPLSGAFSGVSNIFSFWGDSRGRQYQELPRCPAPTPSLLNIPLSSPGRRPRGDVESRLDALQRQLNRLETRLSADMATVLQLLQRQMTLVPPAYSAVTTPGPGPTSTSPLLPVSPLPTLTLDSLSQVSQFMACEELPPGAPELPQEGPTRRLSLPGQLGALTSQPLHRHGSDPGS
Cytochrome P450 2C9 (Homo sapiens), sequence (P11712 whole entry, looked up): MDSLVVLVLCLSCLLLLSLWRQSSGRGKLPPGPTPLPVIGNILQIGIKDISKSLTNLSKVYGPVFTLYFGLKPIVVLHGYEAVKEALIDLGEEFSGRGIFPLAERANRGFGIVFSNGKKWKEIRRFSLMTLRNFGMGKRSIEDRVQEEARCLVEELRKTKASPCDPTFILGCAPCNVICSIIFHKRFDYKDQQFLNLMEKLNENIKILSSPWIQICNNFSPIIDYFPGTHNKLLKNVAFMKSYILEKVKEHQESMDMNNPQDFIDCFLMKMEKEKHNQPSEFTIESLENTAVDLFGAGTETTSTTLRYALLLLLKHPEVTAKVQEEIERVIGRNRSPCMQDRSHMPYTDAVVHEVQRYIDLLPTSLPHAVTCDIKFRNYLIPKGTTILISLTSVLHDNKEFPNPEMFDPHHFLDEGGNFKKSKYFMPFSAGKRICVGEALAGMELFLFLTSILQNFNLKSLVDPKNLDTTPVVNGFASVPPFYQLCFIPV
Cytochrome P450 3A4 (Homo sapiens), sequence (P08684 whole entry, looked up): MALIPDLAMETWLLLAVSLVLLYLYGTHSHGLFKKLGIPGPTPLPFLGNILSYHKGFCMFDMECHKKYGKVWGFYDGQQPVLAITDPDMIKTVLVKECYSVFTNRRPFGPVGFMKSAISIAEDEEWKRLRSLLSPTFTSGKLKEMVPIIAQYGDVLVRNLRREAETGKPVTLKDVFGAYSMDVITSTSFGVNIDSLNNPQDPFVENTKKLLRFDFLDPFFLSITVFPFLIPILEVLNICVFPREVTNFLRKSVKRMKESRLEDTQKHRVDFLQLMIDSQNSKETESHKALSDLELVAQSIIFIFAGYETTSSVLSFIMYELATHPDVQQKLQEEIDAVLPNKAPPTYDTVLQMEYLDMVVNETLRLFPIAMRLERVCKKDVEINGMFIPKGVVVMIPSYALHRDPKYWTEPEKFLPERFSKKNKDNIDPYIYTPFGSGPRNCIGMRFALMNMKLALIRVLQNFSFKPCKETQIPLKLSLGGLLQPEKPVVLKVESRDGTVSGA

As for `C=CC[N@@+]12CC[C@@]34c5ccccc5N5/C=C6/[C@H]7C[C@H]8[C@@]9(CC[N@@+]8(CC=C)C/C7=C/CO)c7ccccc7N(/C=C(/[C@@H](C[C@@H]31)/C(=C\CO)C2)[C@H]54)[C@@H]69`, the Potency result in experiment [1] and in experiment [2] was “inactive” in each case.
With `CC(=O)OCC(=O)[C@@]1(O)CC[C@H]2[C@@H]3C[C@H](C)C4=CC(=O)C=C[C@]4(C)[C@H]3[C@@H](O)C[C@@]21C`, the Potency result in experiment [1] and in experiment [2] was “inactive” in each case.
Turning to `CC[C@@]1([C@@H]2O[C@@H]([C@H]3O[C@@](O)(CO)[C@H](C)C[C@@H]3C)C[C@@H]2C)CC[C@H]([C@]2(C)CC[C@]3(C[C@H](O)[C@@H](C)[C@@H]([C@@H](C)[C@@H](OC)[C@H](C)C(=O)O)O3)O2)O1` (stereo in doubt), the Potency result in experiment [1] and in experiment [2] was “inactive” throughout.
Turning to `CC[C@H](C)C(=O)O[C@H]1CCC=C2C=C[C@H](C)[C@H](CC[C@@H]3C[C@@H](O)CC(=O)O3)[C@H]21`, the Potency result in experiment [1] and in experiment [2] was “inactive” each time.
As to `c1ccc(-n2cnnn2)cc1`, the max activation in experiment [3] was -5.33%. In addition, in experiment [2], the Potency result is “inactive”.
Turning to `CCOC(=O)[C@H](CCc1ccccc1)N[C@@H](C)C(=O)N1[C@H](C(=O)O)C[C@H]2CCCC[C@@H]21`, the max activation in experiment [3] is -1.14%. Further, the Potency result in experiment [2] was “inactive”.
Turning to `CC(CNC(=O)c1cccnc1)NC(=O)c1cccnc1` (stereo not given), the Potency entry in experiment [1] and in experiment [2] was “inactive” throughout.
Consider `Nc1nc(/C(=C/CC(=O)O)C(=O)N[C@@H]2C(=O)N3C(C(=O)O)=CCS[C@H]23)cs1`, for which the max activation in experiment [3] is -1.46%. Also, the Potency entry in experiment [2] is “inactive”.
Turning to `CC1=C(/C=C/C(C)=C/C=C/C(C)=C/C=C/C=C(C)/C=C/C=C(C)/C=C/C2=C(C)CCCC2(C)C)C(C)(C)CCC1`, in experiment [3], the max activation is -2.1%. In addition, in experiment [2], the Potency entry is “inactive”.
The matching figures for `COc1cc2c(cc1OC)[C@@H](Cc1cc(OC)c(OC)c(OC)c1)[N+](C)(CCCOC(=O)CC/C=C/CCC(=O)OCCC[N+]1(C)CCc3cc(OC)c(OC)cc3[C@H]1Cc1cc(OC)c(OC)c(OC)c1)CC2` (stereo not given in full): -6.15% and “inactive”.
The matching figures for `C/C(=C\C(=O)OCCCCCCCCC(=O)O)C[C@@H]1OC[C@H](C[C@@H]2O[C@H]2[C@@H](C)[C@H](C)O)[C@@H](O)[C@H]1O`: -5.5% and “inactive”.
For the compound `CN(C)CCOc1ccc(/C(=C(/CCCl)c2ccccc2)c2ccccc2)cc1`, the max activation in experiment [3] is -3.02%. Moreover, the Potency in experiment [4] and in experiment [5] was 52.8 µM (active) each time.
As to `Cc1cc(-c2ccc(N=Nc3ccc4c(S(=O)(=O)O)cc(S(=O)(=O)O)c(N)c4c3O)c(C)c2)ccc1N=Nc1ccc2c(S(=O)(=O)O)cc(S(=O)(=O)O)c(N)c2c1O`, the Potency entry in experiment [1] and in experiment [2] was “inactive” throughout.
`CC/C(=C(/CC)c1ccc(OP(=O)(O)O)cc1)c1ccc(OP(=O)(O)O)cc1`: the Potency entry in experiment [1] and in experiment [2] was “inactive” each time.
`CN(C)CCC(O)(c1ccccc1)c1ccccc1Cl` (stereo not given): the max activation in experiment [3] was 2.06%. The Potency in experiment [2] is 15.8 µM (active).
Turning to `CN1C(=O)C[C@@H](C(=O)N[C@@H](Cc2cnc[nH]2)C(=O)N2CCC[C@H]2C(N)=O)NC1=O`, in experiment [3], the max activation was -0.675%. The Potency entry in experiment [2] was “inactive”.
The matching figures for `CC[C@@H](C)[C@@H](N)C1=N[C@H](C(=O)N[C@@H](CC(C)C)C(=O)N[C@@H](CCC(=O)O)C(=O)N[C@@H](C(=O)N[C@@H]2CCCCNC(=O)[C@@H](CC(N)=O)NC(=O)[C@@H](CC(=O)O)NC(=O)[C@@H](Cc3cnc[nH]3)NC(=O)[C@@H](Cc3ccccc3)NC(=O)[C@@H]([C@H](C)CC)NC(=O)[C@@H](CCCN)NC2=O)[C@@H](C)CC)CS1` (X1-LE[d(aIle)][dK][dOrn][dI][dF][dH][dD][dN]; lactam 4-C): -0.877% and “inactive”.
For the compound `C=C1C(CCl)(CCl)C2(Cl)C(Cl)C(Cl)C1(Cl)C2(Cl)Cl` (stereo not given), the Potency is 11.2 µM (active) in experiment [3]; 15.8 µM (active) in experiment [2]; 44.3 µM (active) in experiment [4]; 1.76 µM (active) in experiment [5]; 15.7 µM (active) in experiment [6]; 43.1 µM (active) in experiment [7]. The Potency in experiment [8] was 0.991 µM (active).
Turning to `CC/C=C\C/C=C\C/C=C\C/C=C\C/C=C\C/C=C\CCC(=O)O`, the Potency result in experiment [1] and in experiment [2] was “inactive” in each case.
`O=C(O)Cc1nn(Cc2ccc(Br)cc2F)c(=O)c2ccccc12`: in experiment [3], the max activation is 0.657%. In addition, the Potency result in experiment [2] was “inactive”.
For the compound `C[C@H](NCCc1ccc(O)cc1)[C@H](O)c1ccc(O)cc1`, in experiment [3], the max activation was -4.49%. In experiment [2], the Potency entry was “inactive”.
On to `CCCOC(=O)c1ccc(O)cc1`, for which, in experiment [3], the max activation was -0.262%. The Potency entry in experiment [2] and in experiment [7] was “inactive” in each case.
As to `CCCCCCOC(=O)c1cccnc1`, the Potency result in experiment [1] and in experiment [2] was “inactive” throughout.
Turning to `CC(C)c1ncc([N+](=O)[O-])n1C`, in experiment [3], the max activation is -4.41%. The Potency entry in experiment [2] was “inactive”.
